“And” between values parts separate entries of the source, which are not always exact repeats. Equal values may be shown once. The panel holds about 79,000 compounds, 15% with a hit somewhere; the sample as a whole holds those more often. The source made the active and inactive calls. No stated cut-off is given here; in the data, active means growth inhibition above about 70%; inactive means the rest. Where a SMILES comes first, the peptide text is derived from it. The star is where a group is joined. Cbz = O=C(OCc1ccccc1)*; NHNH2 = NN*
Test: NCI Yeast Anticancer Drug Screen. Data for the cln2 rad14 strain (AID 165);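 further: 0% = growth equal to vehicle treated cultures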
Settings: S. cerevisiae cln2 rad14 strain, stronger effect = higher value; at 50.0 µM unless noted
Procedure, shortened: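 Growth inhibition, relative to vehicle-treated controls, is the read-out. The test organism is a yeast strain with defined genetic alterations, cln2 rad14.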
With `Oc1ccc(O)c(CNc2ccc(C(O)C(F)(F)F)cc2)c1` (stereo not given) the growth inhibition was 6.45% (inactive).
For `COC(=O)Nn1c(C)c(C(=O)OC)c(C(=O)Nc2ccccc2)c1-c1ccccc1`, the growth inhibition was -1.45% (inactive).
With `CC(O)C(C(=O)O)N(CC1(O)OCC(O)C(O)C1O)N=O` (stereo not given) the growth inhibition was 1.2% (inactive).
In the case of `O=C(Nc1ccc(Cl)cc1Cl)c1cc2nc3ccccc3c(=O)n2c2ccccc12`, the growth inhibition is reported as 7.7% (inactive).
With `O=C(CN1CCCCCC1)Nc1ccc2c(c1)C(=O)c1ccc(NC(=O)CN3CCCCCC3)cc1C2=O` the growth inhibition was 38.6% (inactive).
With `CC1C=NNC1=O` (stereo not given) the growth inhibition was 3.4% (inactive).
In the case of `COc1cccc(N)c1N`, the growth inhibition is reported as 4.6% (inactive).
In the case of `C=C1CC(COc2ccc3c(C)c(Cl)c(=O)oc3c2)(c2ccccc2)OC1=O` (stereo not given), the growth inhibition is reported as 37.5% (inactive).
For `CCCCC(C)(C)SCCC(=O)O`, the growth inhibition was 10.9% (inactive).
With `Nc1nc2ncn(CCO)c2c(=O)[nH]1` the growth inhibition was -0.65% (inactive).
In the case of `CC(=O)[CH-]C(=O)c1ccccc1.CC(=O)[CH-]C(=O)c1ccccc1.CC(C)CCCC(C)[C@H]1CCC2[C@@H]3CCC4C[C@@H]([O-])CC[C@]4(C)C3CC[C@@]21C.CC(C)CCCC(C)[C@H]1CCC2[C@@H]3CCC4C[C@@H]([O-])CC[C@]4(C)C3CC[C@@]21C.Cl.[Ti+4]` (stereo not given in full), the growth inhibition is reported as -12.1% (inactive).
With `CCc1cc(N(C)C)ccc1N=Nc1ccc([N+](=O)[O-])cc1` the growth inhibition was -26.1% (inactive).
With `CS(C)=C(C(=O)c1ccccc1)/C(=C/C(=O)c1ccccc1)c1ccccc1` the growth inhibition was 36% (inactive).
With `NC(=S)Nc1ccc(Br)cc1` the growth inhibition was 34.8% (inactive).
For `CCCCC/C(=N\c1nc[nH]c1C(N)=O)OCC`, the growth inhibition was -7.1% (inactive).
In the case of `O=C1OC(c2ccccc2)=N/C1=C/C=C/c1ccco1`, the growth inhibition is reported as -9.75% (inactive).
For `COc1ccc(C)cc1NC(=O)OCCCl`, the growth inhibition was 5.95% (inactive).
For `O=C(CCCC1CCCCC1)OC1CCCCC1`, the growth inhibition was -8.05% (inactive).
With `COc1ccccc1/C=C\C#N` the growth inhibition was -28% (inactive).
With `COc1cc(O)c2c(=O)cc(-c3ccc(O)cc3O)oc2c1CC=C(C)C` the growth inhibition was 17.7% (inactive).
With `CCOC(=O)CCC(NC(=O)OCc1ccccc1)C(=O)NC(CCC(=O)OCC)C(=O)NN` (stereo not given) (Cbz-Glu(OEt)-Glu(OEt)-NHNH2; configuration not given here) the growth inhibition was 11.8% (inactive).
With `Nc1ccc(S(=O)[O-])cc1.Nc1ccc(S(=O)[O-])cc1.[Zn+2]` the growth inhibition was -26.5% (inactive).
For `C=C1CC[C@](C)(O)[C@@]2(C)CC[C@H]3C(=C(C)C)C(=O)C[C@]3(C)C[C@H]12`, the growth inhibition was 18.5% (inactive).
With `Cc1[nH]c(N)nc(=S)c1CCCNc1ccccc1` the growth inhibition was -9.15% (inactive).
In the case of `CSc1ccc(C2NC(=O)NC2=O)cc1` (stereo not given), the growth inhibition is reported as -9% (inactive).

Test: NCI Yeast Anticancer Drug Screen. Data for the bub3 strain (AID 167)
Settings: S. cerevisiae bub3 mutant strain, stronger effect = higher value; at 50.0 µM unless noted
Procedure, shortened: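 Screening used yeast with an engineered genetic alteration affecting cell cycle control. Compound-exposed cultures were compared with vehicle cultures, and reduced growth was taken as inhibition.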
In the case of `CC1=NN(C(=O)CC(=O)Nc2ccc(C)cc2)C(=O)C1N=Nc1ccc(S(=O)(=O)c2ccc(N=NC3C(=O)N(C(=O)CC(=O)Nc4ccc(C)cc4)N=C3C)cc2)cc1` (stereo not given), the growth inhibition is reported as -1.2% (inactive).
In the case of `Cc1ccccc1N=C(N)N`, the growth inhibition is reported as -0.2% (inactive).
For `OCC(O)COc1ccc(Cl)cc1` (stereo not given), the growth inhibition was 6.4% (inactive).
For `Cc1ccc(OCC(=O)O)c(Cl)c1`, the growth inhibition was 17.4% (inactive).
In the case of `COc1ccc(Br)cc1C1OC(=O)c2c(OC)c(OC)cc([N+](=O)[O-])c21` (stereo not given), the growth inhibition is reported as 2.3% (inactive).
For `CC1CC(=O)Nc2nc3ccccc3n21` (stereo not given), the growth inhibition was -21.8% (inactive).
For `CCOC(=O)c1sc(C(=O)O)cc1-c1cccs1`, the growth inhibition was -10.6% (inactive).
With `CN(C)Cc1cc(C(=O)/C=C/c2ccc(Cl)c(Cl)c2)cc(CN(C)C)c1O` the growth inhibition was 2.15% (inactive).
In the case of `NC1CCCC2CCC(N)C12` (stereo not given), the growth inhibition is reported as 10.7% (inactive).
In the case of `Cc1ccc(OCC2OC(n3cnc4c(Cl)ncnc43)CC2Oc2ccc(C)cc2)cc1` (stereo not given), the growth inhibition is reported as -5.6% (inactive) and 34% (inactive).
In the case of `CC1CCCN(CCC(=O)c2ccc(O)cc2)C1` (stereo not given), the growth inhibition is reported as 7.35% (inactive).
In the case of `c1ccc(-c2cn(-c3ccccc3)nn2)cc1`, the growth inhibition is reported as -28.8% (inactive).
For `CCOc1cc(/C=N/NC(=O)c2ccccc2NC(=O)c2ccccc2Cl)ccc1O`, the growth inhibition was 3.05% (inactive).
In the case of `O=C(OCC(OC(=O)c1ccccc1)C(OC(=O)c1ccccc1)C(OC(=O)c1ccccc1)c1cnn(-c2ccccc2)n1)c1ccccc1` (stereo not given), the growth inhibition is reported as -0.85% (inactive) and 42.1% (inactive).
In the case of `O=C(CCCC(=O)N/N=C/c1ccccc1O)N/N=C\c1ccccc1O`, the growth inhibition is reported as -3.5% (inactive).
With `Oc1ccc(O)c(CNc2ccc(C(O)C(F)(F)F)cc2)c1` (stereo not given) the growth inhibition was 22.1% (inactive).
With `COC(=O)Nn1c(C)c(C(=O)OC)c(C(=O)Nc2ccccc2)c1-c1ccccc1` the growth inhibition was 5.05% (inactive).
With `CC(O)C(C(=O)O)N(CC1(O)OCC(O)C(O)C1O)N=O` (stereo not given) the growth inhibition was -2.65% (inactive).
In the case of `O=C(Nc1ccc(Cl)cc1Cl)c1cc2nc3ccccc3c(=O)n2c2ccccc12`, the growth inhibition is reported as 17.3% (inactive).
With `O=C(CN1CCCCCC1)Nc1ccc2c(c1)C(=O)c1ccc(NC(=O)CN3CCCCCC3)cc1C2=O` the growth inhibition was 8.95% (inactive).
For `CC1C=NNC1=O` (stereo not given), the growth inhibition was -0.05% (inactive).
For `COc1cccc(N)c1N`, the growth inhibition was -16.9% (inactive).
In the case of `C=C1CC(COc2ccc3c(C)c(Cl)c(=O)oc3c2)(c2ccccc2)OC1=O` (stereo not given), the growth inhibition is reported as 18.8% (inactive).
In the case of `CCCCC(C)(C)SCCC(=O)O`, the growth inhibition is reported as 5.6% (inactive).
For `Nc1nc2ncn(CCO)c2c(=O)[nH]1`, the growth inhibition was 3.35% (inactive).
In the case of `CC(=O)[CH-]C(=O)c1ccccc1.CC(=O)[CH-]C(=O)c1ccccc1.CC(C)CCCC(C)[C@H]1CCC2[C@@H]3CCC4C[C@@H]([O-])CC[C@]4(C)C3CC[C@@]21C.CC(C)CCCC(C)[C@H]1CCC2[C@@H]3CCC4C[C@@H]([O-])CC[C@]4(C)C3CC[C@@]21C.Cl.[Ti+4]` (stereo not given in full), the growth inhibition is reported as 25.6% (inactive).
In the case of `CCc1cc(N(C)C)ccc1N=Nc1ccc([N+](=O)[O-])cc1`, the growth inhibition is reported as 9.1% (inactive).
In the case of `CS(C)=C(C(=O)c1ccccc1)/C(=C/C(=O)c1ccccc1)c1ccccc1`, the growth inhibition is reported as 43.6% (inactive).
For `NC(=S)Nc1ccc(Br)cc1`, the growth inhibition was -4.05% (inactive).
In the case of `CCCCC/C(=N\c1nc[nH]c1C(N)=O)OCC`, the growth inhibition is reported as -27.8% (inactive).
For `O=C1OC(c2ccccc2)=N/C1=C/C=C/c1ccco1`, the growth inhibition was -1.6% (inactive).
For `COc1ccc(C)cc1NC(=O)OCCCl`, the growth inhibition was 11.1% (inactive).
With `O=C(CCCC1CCCCC1)OC1CCCCC1` the growth inhibition was -3.9% (inactive).
For `COc1ccccc1/C=C\C#N`, the growth inhibition was -29.2% (inactive).
For `COc1cc(O)c2c(=O)cc(-c3ccc(O)cc3O)oc2c1CC=C(C)C`, the growth inhibition was -2.8% (inactive).
With `CCOC(=O)CCC(NC(=O)OCc1ccccc1)C(=O)NC(CCC(=O)OCC)C(=O)NN` (stereo not given) (Cbz-Glu(OEt)-Glu(OEt)-NHNH2; configuration not given here) the growth inhibition was 23.2% (inactive).
In the case of `Nc1ccc(S(=O)[O-])cc1.Nc1ccc(S(=O)[O-])cc1.[Zn+2]`, the growth inhibition is reported as 1% (inactive).
In the case of `C=C1CC[C@](C)(O)[C@@]2(C)CC[C@H]3C(=C(C)C)C(=O)C[C@]3(C)C[C@H]12`, the growth inhibition is reported as 1.7% (inactive).
In the case of `Cc1[nH]c(N)nc(=S)c1CCCNc1ccccc1`, the growth inhibition is reported as -32.3% (inactive).
For `CSc1ccc(C2NC(=O)NC2=O)cc1` (stereo not given), the growth inhibition was 4.95% (inactive).

Source: PubChem BioAssay (NCI)
